Source: publication PMC4552634, “A New Set of Chemical Starting Points with Plasmodium falciparum Transmission-Blocking Potential for Antimalarial Drug Discovery” (PLoS ONE, 2015)
In all, about 13,000 compounds went through this assay and about 3,200 (25%) showed an effect of 50% or more. The list shows a part of the results.

Test system: P. falciparum stage V gametocytes
Set-up: BacTiter-Glo ATP luminescence viability of purified stage V gametocytes in 384-well plates, per cent inhibition versus DMSO
Details: 48 h, 5 µM; inhibitor

Structure (SMILES) | % Inhibition
CC(Oc1ccc(Cl)cc1Cl)c1nc(-c2ccc(NC(=O)c3ccco3)cc2)no1 (stereo not shown) [TCMDC-124355] | -1.611%
COc1ccc2nccc([C@@H](O)CN3CCC(NC(=O)[C@@H]4Cc5ccccc5CN4C(=O)OC(C)(C)C)CC3)c2c1 [TCMDC-141035] | 29.65%
c1cncc(-c2cc(N3CCc4ccccc4C3)nc(-c3ccncc3)n2)c1 [TCMDC-125419] | 60.68%
O=C(COc1cccc([N+](=O)[O-])c1)Nc1ccc(-c2nc3ccccc3[nH]2)cc1 [TCMDC-123683] | 43.84%
O=C1C(c2ccccc2)=C(Nc2cccc(OC(F)(F)C(F)F)c2)c2ccccc21 [TCMDC-125498] | 65.78%
CCc1cn2c3c(cc(C(=O)N[C@@H](Cc4cccc(Cl)c4)[C@H](O)CNC4CCOCC4)cc13)N(C)S(=O)(=O)CC2 [TCMDC-135650] | 67.17%
CN1CCN(Cc2c(O)ccc3c(=O)c(Oc4ccc(C(C)(C)C)cc4)c(C(F)(F)F)oc23)CC1 [TCMDC-125699] | 17.84%
CC1(C)CCC(C)(C)c2c1ccc(C1CCN(CCCCNC(=O)c3ccc(-c4ccc(C#N)cc4)cc3)CC1)c2O [TCMDC-135505] | 91.89%
O=C(Cc1cccs1)NC(CCCN1CCC(Oc2cccc(Cl)c2)CC1)c1ccc(Cl)c(Cl)c1 (stereo not shown) [TCMDC-141902] | -47.46%
CCN1CCN(CCNc2c3ccccc3nc3ccccc23)CC1.Cl [TCMDC-137545] | 85.19%
CC(=O)N(Cc1nc(-c2cc(Cl)c(Cl)s2)cs1)c1c(C)cccc1C [TCMDC-135640] | -42.77%
COc1ccc(C(C(=O)NC2CCN(C[C@H](O)c3ccnc4ccc(OC)cc34)CC2)N2CCc3ccccc3C2)cc1 (stereo partly shown) [TCMDC-140986] | 7.291%
COc1cc2ccccc2c(CNCCCCCCNCc2c(OC)c(OC)cc3ccccc23)c1OC [TCMDC-137795] | 103.3%
COc1cccc(NC(=O)Nc2cc(C)nc3ccccc23)c1 [TCMDC-138950] | -4.503%
Cc1ccc2nc(-c3ccccc3Nc3ccnc4cc(-c5nccs5)ccc34)[nH]c2c1 [TCMDC-138345] | 108.2%
CCCc1cc(=O)oc2cc(OC)c(C(=O)CC(C)C)c(OC)c12 [TCMDC-138262] | -48.84%
C=C[C@]1(C)C[C@@H](OC(=O)CSC2CN3CCC2C3)[C@@]2(C)C3C(=O)CC[C@@]3(CC[C@H]2C)[C@@H](C)[C@@H]1O (stereo partly shown) [TCMDC-139185] | 16.51%
COc1ccc2nc3cc(Cl)ccc3c(NCCO)c2c1 [TCMDC-124272] | 0.5882%
O=C(CCCC(=O)Nc1ccc(C2=NCCN2)cc1)Nc1ccc(C2=NCCN2)cc1 [TCMDC-138427] | -1.956%
O=C(NC1CC1)c1ccc(N2CCC(Oc3ccc(F)cc3)CC2)nc1 [TCMDC-134053] | 8.582%
CN(C)CCC1CCN(CCS(=O)(=O)c2cccc(Nc3ccc(-c4ccsc4)cn3)c2)CC1 [TCMDC-134377] | 15.01%
O=C(NCCCCN1CCC(c2c[nH]c3ccc(-c4ccccc4)cc23)CC1)c1ccc(-c2ccccc2)cc1 [TCMDC-139064] | 108.8%

Structure (SMILES) | % Inhibition
CCC1CN(CCCn2c3ccccc3c3ccccc32)C(CC)CN1 (stereo not shown) [TCMDC-138116] | 25.71%
COc1ccc(CN(C)CCOc2ccc(NC(=O)c3cccc4c(=O)cc(-c5ccccc5)[nH]c34)cc2)cc1OC [TCMDC-131849] | 25.38%
O=S(=O)(Nc1cc2c(cc1O)CCNCC2)c1ccc(-c2ccc(Cl)cc2)cc1 [TCMDC-141497] | -93.89%
CC(C)CC(=O)NC1CCN(Cc2c(-c3cccs3)nc3ccccc3c2C(=O)N[C@@H](C)C2CCCCC2)CC1 [TCMDC-141791] | -23.57%
CCc1cc(NC2CCN(C)CC2)nc(Nc2ccc(C)cc2)n1 [TCMDC-133996] | 57.8%
Cc1cccc2[nH]c(-c3cccc(-c4cccc(NC(=O)c5ccncc5)c4)c3)nc12 [TCMDC-136965] | -36.15%
CCNC(=O)N[C@@H]1CN[C@@H](C#Cc2cc3c(Nc4ccc(OCc5cccc(F)c5)c(Cl)c4)ncnc3s2)C1 [TCMDC-135409] | -11.09%
COc1cccc(CCc2cccc(CNC(C)=O)c2)c1 [TCMDC-139277] | -0.06569%
CCn1c(-c2nonc2N)nc2c(-c3cccc(NC(=O)Nc4ccccc4OC)c3)ncc(OCCCN)c21 [TCMDC-136190] | 111.9%
OCCN1CCN(Cc2ccc(-c3cccc(-c4nc5ccccc5[nH]4)c3)cc2)CC1 [TCMDC-132540] | 6.462%
O=C(Nc1cccc(CN2CCN(Cc3ccc(O)cc3)CC2)c1)c1cc2ccccc2s1 [TCMDC-134624] | 6.138%
COc1cc2nc(N3CCC(CNC(=O)c4ccc(-c5ccc(C(F)(F)F)cc5)cc4)CC3)nc(N)c2cc1OC [TCMDC-138716] | 114.6%
CCCCCCCN1CC[C@@H](CCC(O)c2ccnc3ccc(OC)cc23)[C@@H](CC)C1 (stereo partly shown) [TCMDC-138954] | 9.095%
Cc1ccc2nc(C)cc(Nc3ccccc3O)c2c1 [TCMDC-123660] | -31.17%
C=C[C@H]1CN(CCCCCCC)CC[C@H]1C[C@@H](Cc1ccnc2ccc(OC)cc12)OC(=O)[C@](OC)(c1ccccc1)C(F)(F)F [TCMDC-139560] | 78.38%
CCCc1ccc(N2C(N)=NC(N)=NC2(C)C)cc1 [TCMDC-137706] | 5.239%
CN1CCC=C(C(=O)NCC(C)(C)c2nc(-c3ccc(Cl)c(O)c3)c(-c3ccncc3)[nH]2)C1 [TCMDC-140700] | -7.132%
Cc1ccc(-n2cc(CNCCCn3ccnc3)c(-c3cccc(C)c3)n2)cc1 [TCMDC-124630] | 80.81%
CCc1c[nH]c2c(N3CCCC3=O)cc(C(=O)N[C@@H](Cc3ccccc3)[C@H](O)CNC3CCCCC3)cc12 [TCMDC-135024] | 43.33%
O=[N+]([O-])c1ccc(Nc2nc(N/N=C/c3ccc(-c4ccc([N+](=O)[O-])cc4)o3)nc(Nc3ccccc3)n2)cc1 [TCMDC-123858] | -4.596%
COc1ccc2nccc([C@@H](O)CN3CCC(NCCNc4cccc(F)c4)CC3)c2c1 [TCMDC-140716] | -36.18%
Cn1cnc(CCNC(=O)c2ccc(-c3cccc(-c4nc5ccccc5[nH]4)c3)cc2)c1 [TCMDC-132495] | -19.92%

Structure (SMILES) | % Inhibition
O=C1CSc2ccc(CNC3CCN(CCc4c(F)cnc5ccc(F)cc45)CC3)nc2N1 [TCMDC-135095] | -0.4072%
Cc1cc(C2CCN(CCCCNC(=O)c3ccc(-c4ccc(C#N)cc4)cc3)CC2)c(C)cc1OCCO [TCMDC-138827] | -59.1%
C=CCn1c(SCC(=O)Nc2cc(C)ccc2OC)nc2sc(C)cc2c1=O [TCMDC-123737] | -0.9433%
COc1cc2c(cc1NC(=O)CN1CCN(C(=O)c3ccco3)CC1)oc1ccccc12 [TCMDC-123712] | 37.25%
CCNC(=O)CCc1cccc(Br)c1 [TCMDC-137648] | 26.26%
Cc1ccc(C)c(NC(=O)Nc2ccc(Nc3nc(C)cc(N4CCOCC4)n3)cc2)c1 [TCMDC-124751] | 3.565%
COc1cccc2cc(C(=O)N[C@@H](CC(C)C)C(=O)NC3CC[C@@H](C)N(C(=O)Nc4ccncc4)CC3=O)oc12 (stereo partly shown) [TCMDC-134320] | -6.979%
O=C(Nc1ccc([N+](=O)[O-])cc1)Nc1cc(C(F)(F)F)ccc1F [TCMDC-124367] | -37.77%
CN(C)CCc1coc2ccc(C(=O)Nc3ccc(-c4ccc(O)cc4)cc3)cc12 [TCMDC-132005] | -54.25%
O=C(O)C(F)(F)F.c1ccc(CNCc2cccc(-c3ccc(-c4nc5ccccc5[nH]4)s3)c2)cc1 [TCMDC-132714] | 15.98%
O=C(O)CCCN1CCCC(=C(c2ccccc2)c2ccccc2)C1 [TCMDC-141969] | -38.14%
Cc1cc(N(C)C)nc(Nc2ccc(NC(=O)c3ccccc3C)cc2)n1 [TCMDC-124729] | -17.39%
Cc1cc(Nc2ccncc2)n2nc(C)c(-c3ccccc3Cl)c2n1 [TCMDC-124918] | 99.62%
COc1cccc(C2(NC[C@@H](O)[C@H](Cc3ccccc3)NC(=O)c3ccccc3)CCCCC2)c1 [TCMDC-135740] | 7.84%
FC(F)(F)c1cccc(CNCCCCCNCc2ccc(Cl)cc2)c1 [TCMDC-140403] | 31.4%
N=C(N)c1nc2ccccc2s1 [TCMDC-123945] | 9.097%
O=C(C=Cc1ccc(Cl)c(Cl)c1)NCCCCCN1CCCC(CCCNC(=O)C2CC2c2ccccc2)C1 (stereo not shown) [TCMDC-139578] | 25.82%
Cc1c(-c2ccccc2)ccc2[nH]cc(CC#N)c12 [TCMDC-139748] | 49.07%
O=C(Nc1cccc(CN2CCCN(Cc3cccc(O)c3)CC2)c1)c1ccc2ccccc2c1 [TCMDC-141855] | 21.81%
Cc1cc2nc(-c3ccc(C(=O)NCc4ccc(Cl)c(Cl)c4)cc3)[nH]c2cc1C [TCMDC-140430] | 14.5%
